Activity calls are given as the source filed them.
Columns and labels:
[1] = tested on: Plasmodium falciparum Sir2 (PF13_0152, Sir2A); assay: Plasmodium falciparum Sir2A binding compounds – biochemical, small-molecule microarray, 635 nm fluorescence, primary screen (AID 1098); details: fluorescence 635 nm, higher = more signal;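 also: score merges spot fluorescence intensity with its signal-to-noise ratio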
[2] = probe aDKK1 binding to arrayed compounds – biochemical, biotinylated probe, 635/667 nm fluorescence, primary screen (AID 1099); details: small-molecule microarray, higher = more signal;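 also: score merges 667nm spot fluorescence with signal to noise across triplicate slides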
[3] = probe aCHRDL2 binding to arrayed compounds – biochemical, biotinylated probe, 635/667 nm fluorescence, primary screen (AID 1100); details: small-molecule microarray, higher = more signal
[4] = change in splice reporter luminescence, either direction, cell-based, HEK293, spliceosome inhibition project, primary screen (AID 1101); details: HEK293 splicing luciferase reporter, 24 h, higher = more signal, called active from +8 up or from −8 down;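 also: HEK293 cells carrying a splicing-competent luciferase reporter gene; test concentration not given here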
[5] = target: Fibroblast growth factor 10 (Homo sapiens) (UniProt O15520); assay: compounds binding fibroblast growth factor 10 – biochemical, small-molecule microarray, 635 nm fluorescence, primary screen (AID 1102); details: FGF10 binding, fluorescence 635 nm, higher = more signal
Fibroblast growth factor 10 (Homo sapiens), sequence (O15520 whole entry, looked up): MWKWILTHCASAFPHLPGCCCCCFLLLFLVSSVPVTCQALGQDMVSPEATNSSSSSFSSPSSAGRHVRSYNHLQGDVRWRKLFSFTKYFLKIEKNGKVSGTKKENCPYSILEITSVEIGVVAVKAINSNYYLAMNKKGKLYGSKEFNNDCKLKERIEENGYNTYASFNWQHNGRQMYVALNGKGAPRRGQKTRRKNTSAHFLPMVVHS

[6] = tested on: glycogen synthase kinase-3 (GSK3A per assay name; protocol says GSK3B); assay: compounds binding glycogen synthase kinase-3 – biochemical, small-molecule microarray, 635 nm fluorescence, GSK3A, primary screen (AID 1103); details: fluorescence 635 nm, higher = more signal; also: the record names both GSK3A and GSK3B
[7] = target: Epidermal growth factor receptor (Homo sapiens) (UniProt P00533); assay: compounds binding epidermal growth factor receptor – biochemical, small-molecule microarray, 635 nm fluorescence, primary screen (AID 1104); details: EGFR binding, higher = more signal;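 also: score merges 667 nm emission intensity with spot signal to noise over triplicate slides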
Epidermal growth factor receptor (Homo sapiens), sequence (P00533 whole entry, looked up): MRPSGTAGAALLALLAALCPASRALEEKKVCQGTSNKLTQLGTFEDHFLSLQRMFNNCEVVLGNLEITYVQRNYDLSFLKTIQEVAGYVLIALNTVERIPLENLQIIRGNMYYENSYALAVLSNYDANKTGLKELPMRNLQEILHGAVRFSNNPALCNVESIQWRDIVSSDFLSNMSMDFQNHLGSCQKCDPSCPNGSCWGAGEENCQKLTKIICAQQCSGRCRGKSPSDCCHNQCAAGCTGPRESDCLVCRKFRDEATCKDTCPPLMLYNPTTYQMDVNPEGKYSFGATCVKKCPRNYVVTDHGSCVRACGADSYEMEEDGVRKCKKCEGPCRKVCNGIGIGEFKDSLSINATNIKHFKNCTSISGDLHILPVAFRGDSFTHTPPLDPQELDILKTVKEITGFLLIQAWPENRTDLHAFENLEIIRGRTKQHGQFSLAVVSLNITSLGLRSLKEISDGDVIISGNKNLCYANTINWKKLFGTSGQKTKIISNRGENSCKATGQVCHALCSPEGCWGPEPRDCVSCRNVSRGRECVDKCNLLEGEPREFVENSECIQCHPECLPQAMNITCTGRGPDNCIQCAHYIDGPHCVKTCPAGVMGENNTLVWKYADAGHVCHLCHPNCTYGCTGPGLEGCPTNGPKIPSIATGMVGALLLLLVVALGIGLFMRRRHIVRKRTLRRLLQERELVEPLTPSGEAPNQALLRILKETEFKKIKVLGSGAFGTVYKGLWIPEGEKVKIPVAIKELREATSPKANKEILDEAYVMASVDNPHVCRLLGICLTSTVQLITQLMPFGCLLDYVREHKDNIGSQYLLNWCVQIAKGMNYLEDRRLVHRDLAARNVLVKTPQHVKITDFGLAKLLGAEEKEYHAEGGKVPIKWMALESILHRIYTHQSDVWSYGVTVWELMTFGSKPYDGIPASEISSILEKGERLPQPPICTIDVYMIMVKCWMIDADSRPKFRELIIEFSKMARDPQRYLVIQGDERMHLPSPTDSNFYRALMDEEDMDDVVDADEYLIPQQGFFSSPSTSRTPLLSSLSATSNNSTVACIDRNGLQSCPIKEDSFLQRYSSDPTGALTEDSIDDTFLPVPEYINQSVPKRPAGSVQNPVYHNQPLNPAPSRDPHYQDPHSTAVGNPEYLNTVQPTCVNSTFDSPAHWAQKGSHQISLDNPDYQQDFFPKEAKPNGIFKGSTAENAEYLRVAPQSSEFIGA

[8] = target: Follistatin-related protein 3 (Homo sapiens) (UniProt O95633); assay: compounds binding follistatin-related protein 3 – biochemical, small-molecule microarray, 635 nm fluorescence, primary screen (AID 1105); details: FSTL3 binding, higher = more signal;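 also: score merges emission near 667 nm and signal to noise per printed spot across three slides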
Follistatin-related protein 3 (Homo sapiens), sequence (O95633 whole entry, looked up): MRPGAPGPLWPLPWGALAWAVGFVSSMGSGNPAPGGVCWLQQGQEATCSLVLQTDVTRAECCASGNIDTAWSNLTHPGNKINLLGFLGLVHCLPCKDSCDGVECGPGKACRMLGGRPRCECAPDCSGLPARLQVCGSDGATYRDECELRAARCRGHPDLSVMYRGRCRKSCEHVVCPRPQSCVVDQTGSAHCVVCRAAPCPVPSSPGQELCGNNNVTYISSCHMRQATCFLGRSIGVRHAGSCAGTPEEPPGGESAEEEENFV

[9] = target: Dickkopf-related protein 1 (Homo sapiens) (UniProt O94907); assay: small molecules binding DKK1 protein – biochemical, small-molecule microarray, 635 nm fluorescence scan, primary screen (AID 1106); details: higher = more signal;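 also: score merges emission near 667 nm with signal to noise over three replicate slides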
Dickkopf-related protein 1 (Homo sapiens), sequence (O94907 whole entry, looked up): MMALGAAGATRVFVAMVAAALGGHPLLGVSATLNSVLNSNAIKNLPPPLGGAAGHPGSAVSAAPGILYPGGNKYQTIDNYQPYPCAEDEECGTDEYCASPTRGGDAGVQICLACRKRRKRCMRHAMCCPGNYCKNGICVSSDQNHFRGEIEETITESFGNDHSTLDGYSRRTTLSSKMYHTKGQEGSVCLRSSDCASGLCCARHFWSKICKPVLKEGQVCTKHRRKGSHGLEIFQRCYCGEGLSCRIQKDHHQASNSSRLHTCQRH

[10] = tested on: Inhibin beta A chain (activin A); assay: small molecules binding activin A – biochemical, small-molecule microarray, 635 nm fluorescence scan, primary screen (AID 1107); details: INHBA, higher = more signal;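 also: mouse activin A protein probed at 4.33 µg/mL on printed slides; score merges bound-protein fluorescence near 667 nm with spot signal-to-noise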
[11] = tested on: Human papillomavirus type 1a protein E7 (residues 44-93); assay: small molecules binding HPV E7 44-93 – biochemical, small-molecule microarray, residues 44-93, 635 nm fluorescence, primary screen (AID 1108); details: fluorescence 635 nm, higher = more signal;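 also: E7 fragment applied at 1 µg/mL in TBST for 1 h at 4 C; score combines spot fluorescence with its signal to noise ratio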
[12] = hepatitis C replication reporter changes, two-sided – Huh7 cells, luciferase reporter, HCV replication inhibitor project, primary screen (AID 1109); details: Huh7 HCV replicon luciferase reporter, 48 h; higher = more signal;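 also: huh7 hepatoma cells harbouring a luciferase neomycin HCV replicon reporter; luciferase luminescence as measure of HCV replicon replication; test concentration not given here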
[13] = target: Left-right determination factor 2 (Homo sapiens) (UniProt O00292); assay: small molecules binding LEFTY2 protein – biochemical, small-molecule microarray, 635 nm fluorescence scan, primary screen (AID 1110); details: higher = more signal
Left-right determination factor 2 (Homo sapiens), sequence (O00292 whole entry, looked up): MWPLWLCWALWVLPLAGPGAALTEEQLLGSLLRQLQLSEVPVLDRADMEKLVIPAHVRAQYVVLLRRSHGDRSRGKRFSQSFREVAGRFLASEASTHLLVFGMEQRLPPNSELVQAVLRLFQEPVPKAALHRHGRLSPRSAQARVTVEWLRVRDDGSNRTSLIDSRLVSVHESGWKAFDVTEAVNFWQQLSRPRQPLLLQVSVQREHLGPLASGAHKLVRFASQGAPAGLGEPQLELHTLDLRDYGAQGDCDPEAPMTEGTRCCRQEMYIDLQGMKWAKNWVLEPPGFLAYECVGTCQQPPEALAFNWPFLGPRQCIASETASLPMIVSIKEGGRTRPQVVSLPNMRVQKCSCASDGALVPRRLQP

[14] = target: Calmodulin-1 (Homo sapiens) (UniProt P0DP23); assay: small molecules binding calmodulin-1 with EGTA – biochemical, small-molecule microarray, Cy5-labelled CALM1, profiling panel (AID 1111); details: Cy5-CALM1 binding fluorescence, higher = more signal;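 also: labelled calmodulin applied in Tris saline Tween buffer holding calcium plus EGTA and DTT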
[15] = target: Calmodulin-1 (Homo sapiens) (UniProt P0DP23); assay: small molecules binding Ca-loaded calmodulin-1 – biochemical, small-molecule microarray, Cy5-labelled CALM1, plus calcium, artefact control for SMM control-protein annotation, profiling panel (AID 1112); details: Cy5-CALM1 binding fluorescence, higher = more signal;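 also: score merges spot fluorescence with signal to noise from triplicate slides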
[16] = probe aWnt5a binding to arrayed compounds – biochemical, biotinylated probe, 635/667 nm fluorescence, primary screen (AID 1113); details: small-molecule microarray, higher = more signal;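 also: score merges 667 nm fluorescence intensity with signal-to-noise per printed feature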
[17] = probe aShh binding to arrayed compounds – biochemical, biotinylated probe, 635/667 nm fluorescence, primary screen (AID 1114); details: small-molecule microarray, higher = more signal;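 also: probe is biotin-labelled aShh protein from a stem cell growth factor screen; measures binding of labelled protein to compounds printed on the slide; score merges feature fluorescence at 667 nm with signal-to-noise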
[18] = probe aNog binding to arrayed compounds – biochemical, biotinylated probe, 635/667 nm fluorescence, primary screen (AID 1115); details: small-molecule microarray, higher = more signal;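 also: probe is biotinylated aNog protein used at 0.15 µg/mL for 1 h at 4 C; z-score combines 667 nm fluorescence of each spot with its signal to noise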
[19] = target: Torsin-1A-interacting protein 1 (Homo sapiens) (UniProt Q5JTV8); assay: compound microarray binding of lysate hLAP1 – cell lysate, small-molecule microarray, COS7 lysate, 635/667 nm fluorescence, primary screen (AID 1116); details: 635 nm fluorescence, higher = more signal
Torsin-1A-interacting protein 1 (Homo sapiens), sequence (Q5JTV8 whole entry, looked up): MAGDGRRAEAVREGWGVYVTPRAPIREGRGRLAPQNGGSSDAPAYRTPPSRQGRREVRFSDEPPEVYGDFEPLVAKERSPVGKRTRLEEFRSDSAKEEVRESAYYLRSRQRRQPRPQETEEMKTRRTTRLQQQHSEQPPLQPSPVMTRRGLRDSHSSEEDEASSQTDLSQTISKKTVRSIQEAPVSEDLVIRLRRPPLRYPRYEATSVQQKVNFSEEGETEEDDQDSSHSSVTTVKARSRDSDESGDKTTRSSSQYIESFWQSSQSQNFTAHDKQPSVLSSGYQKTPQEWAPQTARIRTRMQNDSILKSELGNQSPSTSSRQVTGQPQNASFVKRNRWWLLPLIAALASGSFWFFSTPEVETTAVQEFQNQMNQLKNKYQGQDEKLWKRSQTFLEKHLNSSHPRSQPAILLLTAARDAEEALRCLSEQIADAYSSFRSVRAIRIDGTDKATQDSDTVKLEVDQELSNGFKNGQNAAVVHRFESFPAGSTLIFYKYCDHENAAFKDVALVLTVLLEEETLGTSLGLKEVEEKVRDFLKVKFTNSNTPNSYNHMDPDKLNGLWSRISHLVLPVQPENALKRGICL

[20] = target: Alpha-bungarotoxin (Bungarus multicinctus) (UniProt P60615); assay: compounds binding labelled alpha-BTX control protein – biochemical, small-molecule microarray, Alexa647 label, 635/667 nm fluorescence, artefact control for SMM control protein annotation, profiling panel (AID 1117); details: alpha-BTX-A647 binding fluorescence, higher = more signal
Alpha-bungarotoxin (Bungarus multicinctus), sequence (P60615 whole entry, looked up): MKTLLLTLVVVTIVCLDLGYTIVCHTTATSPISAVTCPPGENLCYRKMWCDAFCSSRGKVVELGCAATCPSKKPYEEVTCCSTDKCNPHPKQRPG

Row | SMILES | composite z-score [1] | composite z-score [2] | composite z-score [3] | z-score [4] | composite z-score [5] | composite z-score [6] | composite z-score [7] | composite z-score [8] | composite z-score [9] | composite z-score [10] | composite z-score [11] | z-score [12] | composite z-score [13] | composite z-score [14] | composite z-score [15] | composite z-score [16] | composite z-score [17] | composite z-score [18] | composite z-score [19] | composite z-score [20]
1 | CN(C)C(=O)[C@@]1(CCC(=O)OC(C)(C)C)COC(c2ccc(OCCCO)cc2)=N1 | 0.999 | 0.66 | 0.945 | 0.351 (inactive) | 0.625 | -0.459 | -0.785 | -0.326 | -1.19 | 0.279 | 1.08 | -0.594 | -1.04 | 0.38 | 0.816 | -0.127 | 0.261 | 1.52 | 1.54 | 0.728
2 | CCCN1C(=O)[C@@]2(Cc3ccccc3)N=C(c3ccc(OCCCO)cc3)O[C@H]2c2ccccc21 | 1.61 | 0.0149 | 0.707 | -0.872 (inactive) | 0.926 | 1.14 | 0.234 | 0.63 | -0.234 | 1.14 | 1.36 | -2.1 | 0.133 | -0.141 | -0.489 | -0.101 | 0.195 | 0.0716 | 1.48 | 1.6
3 | CC[C@@H]1[C@@H]2C3C(=O)N(CC)C(=O)C3CC(=O)[C@@H]2[C@H](c2ccc(C)cc2)N1S(=O)(=O)c1ccc(C)cc1 (stereo not given in full) | 0.426 | 0.384 | 0.246 | -1.52 (inactive) | 0.859 | 1.31 | 0.174 | 0.748 | 0.238 | 0.241 | 1.42 | -1.64 | 0.336 | 0.742 | 0.409 | -0.0761 | 0.232 | -0.546 | 1.22 | 0.564
4 | CC(C)NC(=O)[C@@H]1c2ccccc2C(=O)N(Cc2cc(C(F)(F)F)cc(C(F)(F)F)c2)[C@H]1c1ccc(CO)cc1 | 0.46 | 0.178 | 0.226 | 0.0833 (inactive) | 0.312 | 0.811 | -0.0125 | 0.504 | 0.307 | 0.325 | 0.376 | -0.153 | 0.147 | 0.876 | 0.221 | -0.176 | -0.0793 | 0.735 | 0.724 | 0.594
5 | O=C(CS)NCCCCCNC(=O)[C@@H]1C[C@@H]2C(=O)N3CCC[C@H]3C(=O)N2[C@@H]1c1ccc(O)cc1 | 0.847 | 0.233 | 0.61 | 0.466 (inactive) | 0.598 | 1.14 | 0.128 | 0.0144 | 0.219 | 0.0603 | 0.922 | 0.0311 | 0.0978 | 0.195 | 0.194 | -0.0758 | 0.499 | -0.152 | 0.375 | 0.542
6 | O=[N+]([O-])c1ccc(C[n+]2ccc(-c3ccc(CO)cc3)cc2)o1 | 1.2 | -0.0024 | 0.192 | -0.0885 (inactive) | 0.527 | 0.213 | 0.224 | 1.45 | 0.253 | 1.86 | 0.418 | 0.007 | 0.187 | -0.165 | 0.451 | -0.001 | 0.172 | 0.327 | 1.12 | 1.49

Source: PubChem BioAssay
